This is an account of results in PubChem BioAssay (NCATS).

The target in assay [1] is T1, Hexokinase-4 (Homo sapiens) + Glucokinase regulatory protein (Homo sapiens) (UniProt P35557+Q14397). Kind of assay: qHTS assay for inhibitors of recombinant human GCK-GKRP interaction: HTRF assay (AID 743207). Note: potency is the fitted concentration of half-maximal effect. The method in brief:
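HTRF read-out (ex 320 nm; 615/665 nm emission) after 60 min RT equilibration of 5 nM GST-GCK, 5 nM FLAG-GKRP, 2 uM S6P, compound and anti-FLAG/anti-GST detection antibodies; signal normalized between DMSO wells with and without GCK.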
(In general: In qHTS, concentration-response curves come from the screen itself.)

Assay [2] is described as follows: qHTS profiling of the MIPE4 collection as inhibitors of Plasmodium falciparum (3D7) proliferation (AID 743344; call rule not given here;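 note: scaled between DMSO vehicle wells and 0.29 µM artemisinin as full inhibition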). The settings on record: P. falciparum 3D7 in erythrocytes, SYBR Green DNA fluorescence, 72 h; at 28.5 µM (top of the series) unless noted. The method in brief: (§1)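 Erythrocytes infected with P. falciparum (0.3% parasitemia, 2.5% hematocrit) incubated with compounds 72 h at 37 C, 5% CO2. Lysis with saponin/Triton buffer containing SYBR Green I, overnight at room temperature in the dark; DNA fluorescence (485/535 nm) normalised to 0.29 uM artemisinin and DMSO.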

Assay [3] is described as follows: qHTS profiling of the MIPE4 collection as inhibitors of Plasmodium falciparum (DD2) proliferation (AID 743345; call rule not given here). Particulars: P. falciparum Dd2 in erythrocytes, SYBR Green DNA, 72 h; at 28.5 µM (top of the series) unless noted. The method in brief: as §1
A short description of assay [4]: qHTS profiling of the MIPE4 collection as inhibitors of Plasmodium falciparum (DD2) proliferation (Rep 2) (AID 743346; call rule not given here). The settings on record: P. falciparum Dd2 in erythrocytes, SYBR Green DNA, 72 h; at 28.5 µM (top of the series) unless noted. The method in brief:
as §1

The nature of assay [5]: qHTS profiling of the MIPE4 collection as inhibitors of Plasmodium falciparum (HB3) proliferation (AID 743347; call rule not given here;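 note: plate controls were DMSO vehicle wells for no effect and artemisinin wells for full effect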). The settings on record: P. falciparum HB3 in erythrocytes, SYBR Green DNA, 72 h; at 28.5 µM (top of the series) unless noted. The method in brief:
as §1

Assay [6] can be described thus: High-throughput drug toxicity screening in the BPDCN cell line Gen2.2 (AID 1224824; call rule not given here;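 note: cells exposed to compounds for 48 h before reading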). Particulars: Gen2.2 BPDCN cells; at 45.8 µM (top of the series) unless noted. The method in brief:
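CellTiter-Glo luminescence after 48 h compound exposure of Gen2.2 cells; percent activity set with DMSO as 100% and bortezomib (9.2 uM final) as 0%. Cells seeded at 500 per well, RPMI + 10% FBS, 37 °C.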

Assay [7] is described as follows: High-throughput drug toxicity screening in the BPDCN cell line Cal-1 (AID 1224825; call rule not given here). Particulars: Cal-1 BPDCN cell viability, qHTS; at 45.8 µM (top of the series) unless noted. A digest of the protocol: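 Exponentially growing Cal-1 cells, 500 per well in phenol red-free RPMI with 10% FBS, were exposed to compounds for 48 h at 37 °C, 5% CO2. Viability was read by CellTiter-Glo luminescence and normalised to DMSO (100%) and 9.2 uM bortezomib (0%).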

Assay [8] in a line: qHTS assay for measurement of the activity of small molecule inhibitors on Zika virus induced Caspase-3 activity in human iPSC derived neural progenitor cells (hNPCs) (AID 1224857). Note: % of control where 0% means no effect; nearly all actives have a fitted effect of over 65% in size. A digest of the protocol: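 Pretreat hNPCs with compound 1 h; infect ZIKV 2 FFU/cell; 6 h 37 C, 5% CO2; Caspase-Glo 3/7, 30 min RT; luminescence; normalize to no-virus and virus-only wells.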
Assay [9] can be described thus: qHTS assay for measurement of the activity of small molecule inhibitors on Zika virus induced Caspase-3 activity in human astrocytoma cells (AID 1224859).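 Note: plate controls were ZIKV-infected untreated cells for no effect and uninfected cells for full effect.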 A digest of the protocol: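 Human SNB-19 astrocytoma cells in RPMI 1640 with 10% FBS receive compound one hour ahead of Zika virus at 2 FFU/cell. After 6 h infection, caspase-3/7 activity is detected by Caspase-Glo luminescence.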

Assay [10] can be described thus: qHTS Screen of the MIPE 4.0 Collection Against Ewings Sarcoma (RDES) (AID 1259252). Note: nearly all actives have a fitted effect of over 35% in size. Note: potency is the fitted concentration of half-maximal effect. The method in brief:
(§2)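 Compound titrations go onto adherent log-phase cells 4 h after seeding, incubate 48 h at 37C, then CellTiter-Glo luminescence reports viability relative to DMSO and cell-free controls.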

Assay [11] is described as follows: qHTS Screen of the MIPE 4.0 Collection Against Ewings Sarcoma (TC71) (AID 1259253). Note: nearly all actives have a fitted effect of over 40% in size. Note: potency is the fitted concentration of half-maximal effect. The method in brief:
as §2

Assay [12] in a line: qHTS Screen of the MIPE 4.0 Collection Against Ewings Sarcoma (TC32) (AID 1259256). Note: nearly all actives have a fitted effect of over 45% in size. Note: potency is the fitted concentration of half-maximal effect. The method in brief: as §2
Assay [13] in a line: qHTS Assay for Identifying Gametocytocidal Compounds (AID 743244).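 Note: % is set by controls: 0 for no effect and ±100 for the full control effect; actives lower the fluorescent signal which means gametocytes are killed.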 Particulars: P. falciparum 3D7 stage III-V gametocytes, alamarBlue, 72 h; max response: stronger effect = lower value. A digest of the protocol: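 Compounds are pinned into medium, gametocytes (stage III–V, 3D7, 20,000 cells/well) added, and plates held 72 h at 37 °C in 5% CO2. AlamarBlue follows for 24 h before fluorescence reading.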

Assay [14] in a line: qHTS Screen of the MIPE 4.0 Collection Against Ewings Sarcoma (EW8) (AID 1259255).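 For viability: 100% = DMSO-treated cells and 0% = medium-only wells without cells.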 Note: nearly all actives have a fitted effect of over 35% in size. Note: potency is the fitted concentration of half-maximal effect. A digest of the protocol: as §2
Assay [15] has as its target T1, Hexokinase-4 (Homo sapiens) + Glucokinase regulatory protein (Homo sapiens). The experiment in a line: qHTS assay for inhibitors of recombinant human GCK-GKRP interaction: ADP-Glo assay (AID 743206). Note: potency is the fitted concentration of half-maximal effect. A digest of the protocol: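 GST-GCK and FLAG-GKRP (15 nM each in the dispensed mix, with 2 uM S6P) react with 0.4 mM ATP and 5 mM glucose (final) in Hepes pH 7.6 for 60 min at room temperature. ADP is measured by ADP-Glo luminescence.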

Assay [16] can be described thus: qHTS profiling for inhibitors of Plasmodium falciparum (3D7) proliferation (AID 743322).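 Note: infected erythrocytes exposed to compound for 72 h before lysis; 100% = DMSO vehicle wells and 0% = 0.29 µM artemisinin.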 Particulars: P. falciparum 3D7 proliferation, at 28.7 µM (top of the series). A digest of the protocol: as §1
A short description of assay [17]: qHTS profiling for inhibitors of Plasmodium falciparum (DD2) proliferation (AID 743323; call rule not given here). The settings on record: at 28.7 µM (top of the series), lower = more inhibition. A digest of the protocol:
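P. falciparum Dd2-infected erythrocytes (0.3% parasitemia, 2.5% hematocrit) exposed 72 h at 37 C, 5% CO2. Lysis with SYBR Green, overnight at room temperature, fluorescence 485/535 nm; normalized to 0.29 uM artemisinin and DMSO.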

Assay [18] can be described thus: qHTS profiling for inhibitors of Plasmodium falciparum (HB3) proliferation (AID 743324).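 Note: 100% = DMSO vehicle wells and 0% = artemisinin-treated control wells.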 Particulars: Plasmodium falciparum HB3 blood-stage proliferation; at 28.7 µM (top of the series). The method in brief: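 P. falciparum HB3 grown in erythrocytes (0.3% parasitemia, 2.5% hematocrit final) with compound for 72 h at 37 C, 5% CO2. Parasite DNA detected by SYBR Green after saponin/triton lysis overnight; normalized to 0.29 uM artemisinin and DMSO.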

Values joined by “and” are separate entries in the source; they are usually repeats but may differ in a detail not shown here. Equal entries are not always repeated. Records with an inconclusive call do not appear. Active and inactive are the calls of the source. Unless noted, calls come from the whole dose curve; as a rule, active = well fitted curve in the direction sought with a large enough effect; inconclusive = small, poorly fitted or top-dose-only effect, or another doubt; inactive = no such curve, though single readings can be large; an effect the other way counts as inactive or inconclusive.

T1 sequence (P35557 whole entry, looked up): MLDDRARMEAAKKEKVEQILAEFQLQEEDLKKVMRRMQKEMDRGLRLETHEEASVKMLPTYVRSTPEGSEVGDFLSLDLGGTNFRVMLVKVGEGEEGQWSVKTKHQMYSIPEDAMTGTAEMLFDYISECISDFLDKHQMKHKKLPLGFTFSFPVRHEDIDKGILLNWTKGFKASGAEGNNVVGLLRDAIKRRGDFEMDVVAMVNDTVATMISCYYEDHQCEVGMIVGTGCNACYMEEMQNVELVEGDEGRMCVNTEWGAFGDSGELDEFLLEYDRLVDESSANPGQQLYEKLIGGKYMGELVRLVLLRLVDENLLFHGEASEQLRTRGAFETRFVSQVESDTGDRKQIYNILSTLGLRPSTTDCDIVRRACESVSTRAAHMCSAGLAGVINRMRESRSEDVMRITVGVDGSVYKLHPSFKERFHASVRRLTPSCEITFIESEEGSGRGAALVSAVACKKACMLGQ
T1 sequence (Q14397 whole entry, looked up): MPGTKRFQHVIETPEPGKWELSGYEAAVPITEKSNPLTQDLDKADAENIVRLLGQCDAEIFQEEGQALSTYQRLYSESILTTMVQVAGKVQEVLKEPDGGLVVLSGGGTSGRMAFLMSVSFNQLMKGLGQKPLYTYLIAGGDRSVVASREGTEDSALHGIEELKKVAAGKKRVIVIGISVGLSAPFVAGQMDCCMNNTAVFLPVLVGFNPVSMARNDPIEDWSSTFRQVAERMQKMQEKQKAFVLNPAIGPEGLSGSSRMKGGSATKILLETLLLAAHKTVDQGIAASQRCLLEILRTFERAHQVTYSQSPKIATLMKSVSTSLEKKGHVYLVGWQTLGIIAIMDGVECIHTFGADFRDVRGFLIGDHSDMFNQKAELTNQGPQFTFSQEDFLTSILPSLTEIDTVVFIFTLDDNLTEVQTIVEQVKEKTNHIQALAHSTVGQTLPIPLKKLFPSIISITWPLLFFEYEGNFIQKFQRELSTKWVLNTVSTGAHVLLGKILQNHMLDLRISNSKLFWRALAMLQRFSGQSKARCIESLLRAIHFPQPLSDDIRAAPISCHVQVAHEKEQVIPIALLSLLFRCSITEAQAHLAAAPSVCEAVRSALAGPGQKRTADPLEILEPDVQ

As for `O=C(c1ccc(OCCN2CCCCC2)cc1)c1c(-c2ccc(O)cc2)sc2cc(O)ccc12`, the Potency entry in [1], in [8] and in assay [9] was “inactive” throughout. Also, the parasite growth, % of DMSO control in assay [2] was determined as 7.18%. For the same molecule, the parasite growth remaining, % of DMSO control (lower = more inhibition) in [3] is 32.9%. In addition, the parasite growth, % of control (lower = inhibition) in assay [4] came to 20.8%. The same molecule showed a growth, % of control in assay [5] of 9.13%. Further, in assay [6], the cell viability, % of control (lower = more cytotoxic) is 67.1%. In addition, the viability (% of control) in [7] is 40.4%. Besides, the Potency in assay [10] was 2.35 µM (active); in assay [11], 7.43 µM (active); in [12], 8.33 µM (active).

Turning to `CN(C)c1nc(N(C)C)nc(N(C)C)n1`, the Potency result in assay [1], in assay [8], in assay [9], in assay [10], in [14] and in assay [12] was “inactive” in each case. The max response in assay [13] was 17.1% (inactive) and -2.91% (inactive). The parasite growth, % of DMSO control in [2] was 89.4%. Besides, the parasite growth remaining, % of DMSO control (lower = more inhibition) in [3] stood at 102%. Further, the parasite growth, % of control (lower = inhibition) in assay [4] was 104%. In addition, the growth, % of control in [5] stood at 101%. In addition, the cell viability, % of control (lower = more cytotoxic) in assay [6] amounted to 97.5%. In addition, the viability (% of control) in assay [7] came out at 106%.

Take `Cc1ccc(C(=O)Nc2ccc(S(=O)(=O)O)c3cc(S(=O)(=O)O)cc(S(=O)(=O)O)c23)cc1NC(=O)c1cccc(NC(=O)Nc2cccc(C(=O)Nc3cc(C(=O)Nc4ccc(S(=O)(=O)O)c5cc(S(=O)(=O)O)cc(S(=O)(=O)O)c45)ccc3C)c2)c1`: the results for the Potency in assay [15] and in assay [1] were 5.62 µM (active) and 17.8 µM (active), respectively. Also, the max response in assay [13] was 35.1% (inactive) and 2.76% (inactive). In assay [2], this molecule displayed a parasite growth, % of DMSO control of 19.9%. The parasite growth remaining, % of DMSO control (lower = more inhibition) in assay [3] came to 75.7%. The parasite growth, % of control (lower = inhibition) in assay [4] was determined as 23.2%. In assay [5], this molecule displayed a growth, % of control of 66.1%. Also, the cell viability, % of control (lower = more cytotoxic) in [6] was 58.9%. Further, the viability (% of control) in [7] came to 102%. Besides, the Potency result in assay [8], in assay [9], in assay [11] and in assay [14] was “inactive” each time.

In the case of `CN1CCN2c3ccccc3Cc3ccccc3C2C1` (stereo unspecified), the Potency entry in [15], in assay [1], in assay [8] and in assay [9] was “inactive” each time. For the same molecule, the max response in [13] was 25.6% (inactive). Also, in assay [2], the parasite growth, % of DMSO control was 56.9%. In addition, the parasite growth remaining, % of DMSO control (lower = more inhibition) in [3] came to 60.5%. Moreover, the parasite growth, % of control (lower = inhibition) in [4] was 44.9%. Also, in assay [5], the growth, % of control was 99.7%. The cell viability, % of control (lower = more cytotoxic) in assay [6] is 83.4%. Also, the viability (% of control) in assay [7] turned out to be 91.5%. The Potency is 20.9 µM (active) in [10] and 16.6 µM (active) in assay [11].

On to `CN1CCN(C2=Nc3cc(Cl)ccc3Nc3ccccc32)CC1`, for which, in [13], the max response is -2.07% (inactive) and 20.9% (inactive). The cell viability, % of control (lower = more cytotoxic) in assay [6] was found to be 121%. In addition, the viability (% of control) in assay [7] worked out at 83.1%. Besides, the Potency result in assay [8], in assay [9] and in assay [10] was “inactive” each time.

Take `OCCN1CCN(CCCN2c3ccccc3Sc3ccc(C(F)(F)F)cc32)CC1`: the Potency entry in assay [15], in assay [1], in [8] and in assay [9] was “inactive” in each case. The parasite growth, % of DMSO control in [2] was 7.22%. In addition, the parasite growth remaining, % of DMSO control (lower = more inhibition) in [3] is 10.5%. Besides, the parasite growth, % of control (lower = inhibition) in assay [4] is 23.4%. This molecule also had a growth, % of control in [5] of 10.5%. Besides, in [6], the cell viability, % of control (lower = more cytotoxic) was 85.8%. The viability (% of control) in assay [7] was 6.77%. In assay [12], the Potency is 23.5 µM (active).

Take `O=c1c(O)c(-c2ccc(O)c(O)c2)oc2cc(O)cc(O)c12`: the Potency entry in assay [1], in [8] and in assay [9] was “inactive” throughout. For the same molecule, the remaining parasite growth % (stronger effect = lower value) in assay [16] was 26.9% and 12.7%. For the same molecule, the activity, percent of control in assay [17] is 8.52% and 5.2%. For the same molecule, the remaining proliferation (% of control), lower = more inhibition in assay [18] was 1.74% and 5.43%. Besides, the parasite growth, % of DMSO control in [2] came to 12.8%. Besides, the parasite growth, % of control (lower = inhibition) in [4] was 9.46%. In assay [5], this molecule displayed a growth, % of control of 11.6%. The cell viability, % of control (lower = more cytotoxic) in [6] is 108%. The viability (% of control) in assay [7] turned out to be 34.4%. Also, the Potency in [10] is 10.5 µM (active); in assay [11] it was 18.7 µM (active); in assay [14], 13.2 µM (active); in assay [12], 20.9 µM (active).

For `COc1ccccc1N1CCN(CC(O)COc2cccc3ccccc23)CC1` (stereo unspecified), the Potency result in assay [15], in assay [1], in assay [8], in [9] and in assay [14] was “inactive” throughout. The max response in [13] was 7.63% (inactive) and 7.03% (inactive). The molecule also gave a parasite growth, % of DMSO control in assay [2] of 64.9%. The parasite growth remaining, % of DMSO control (lower = more inhibition) in assay [3] is 98.8%. Further, in assay [4], the parasite growth, % of control (lower = inhibition) was 65.8%. This molecule also showed a growth, % of control in assay [5] of 74.7%. Moreover, the cell viability, % of control (lower = more cytotoxic) in assay [6] was determined as 156%. Besides, the viability (% of control) in [7] amounted to 112%. In addition, the Potency in [11] is 16.6 µM (active).
